Among the test systems are T-47D breast; MDA-MB-435 melanoma; SW-620 colon; MCF7 breast; HCT-116 colon; HCC-2998 colon; KM12 colon; BT-549 breast.
Common to all, as to assay: NCI-60 one-dose screen, 48 h (100 = growth as untreated, 0 = no growth, -100 = all killed)
Settings in all cases: 10 µM unless noted

About 83,000 compounds went through this panel and 20% of them were active in at least one assay; those are over-represented in the sample as a whole.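 The test compound was applied at a single concentration to cells in 96-well plates for 48 hours, and percent growth was recorded.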 A number with no mark means an inactive call. Active and inactive are the calls of the source. Rule for the calls: active = growth percent below 10; inactive = the rest.

As for `C[C@H]1[C@H](C)CC[C@]2(C(=O)NCC#CCN3CCN(C)CC3)CC[C@]3(C)C(=CC[C@@H]4[C@@]5(C)Cc6c([nH]c7ccccc67)C(C)(C)[C@@H]5CC[C@]43C)[C@H]12`, the growth is 76.7% with T-47D breast; 52.2% in the assay on MDA-MB-435 melanoma; 57.5% in the assay on SW-620 colon; 41.3% in the assay on MCF7 breast; 25.8% in the assay on HCT-116 colon; 76.6% in the assay with HCC-2998 colon. The growth in the assay on KM12 colon was 75.2%.
Turning to `COc1ccc(/C=C2\Oc3cc(OCCCCCN4CCCCC4)ccc3C2=O)cc1OC`, the growth with T-47D breast is 72.4%; in the assay with MDA-MB-435 melanoma, 99.2%; in the assay with SW-620 colon, -61.3% (active); in the assay on MCF7 breast, 70.9%; in the assay on HCT-116 colon, -51.2% (active); with HCC-2998 colon, 94.7%. Also, the growth in the assay with KM12 colon is 80.4%.
As to `COc1ccc(N2CCN(c3ccc(NC4=C(Cl)C(=O)c5ncccc5C4=O)cc3)CC2)cc1`, the growth in the assay on T-47D breast was 33.2%; in the assay on MDA-MB-435 melanoma, -4.96% (active); with SW-620 colon, 15.9%; in the assay on MCF7 breast it was 8.91% (active); with HCT-116 colon, 15.9%; in the assay on HCC-2998 colon, 80.8%. Also, the growth with KM12 colon is 63.8%.
With `CCSCC1CC(O)(c2ccccc2)CC(c2ccc(F)cc2)O1` (stereo not drawn), the growth was -4.7% (active) in the assay on T-47D breast; 5.06% (active) in the assay on MDA-MB-435 melanoma; 8.68% (active) in the assay with SW-620 colon; -11.3% (active) in the assay with MCF7 breast; 69.3% in the assay on HCC-2998 colon; -47.2% (active) with KM12 colon.
Consider `O=[N+]([O-])CC(c1ccccc1)c1c[nH]c2ccccc12` (stereo not drawn), for which the growth in the assay on T-47D breast was 45.1%; in the assay with MDA-MB-435 melanoma it was -14.6% (active); in the assay on SW-620 colon, 27.9%; in the assay on MCF7 breast, 29.9%; in the assay with HCT-116 colon, 32.7%; with HCC-2998 colon it was 77.2%. In the assay with KM12 colon, the growth is 43.6%.
In the case of `N/C(=N\C(N)=N\c1nc2ccccc2s1)c1cnccn1`, the growth in the assay with T-47D breast is 18.2%; in the assay with MDA-MB-435 melanoma, 4.7% (active); with SW-620 colon, 11.4%; in the assay on MCF7 breast, 11.4%; in the assay on HCT-116 colon it was 8.53% (active); in the assay on HCC-2998 colon it was 18.5%. Further, the growth with KM12 colon was 8.11% (active).
`N/C(=N\C(N)=N\c1nc2ccccc2s1)c1ccnc(Br)c1`: the growth in the assay with T-47D breast was 54.3%; in the assay with MDA-MB-435 melanoma, -25.2% (active); in the assay on SW-620 colon it was 13.5%; in the assay on MCF7 breast it was 16.6%; in the assay on HCT-116 colon, 20.2%; with HCC-2998 colon, 70.3%. The growth in the assay with KM12 colon is 23.9%.
Take `O=[N+]([O-])c1cc(Br)c2cccc3c2c1CC3`: the growth in the assay with T-47D breast is 101%; in the assay with MDA-MB-435 melanoma, 113%; with SW-620 colon, 107%; in the assay with MCF7 breast, 89%; with HCT-116 colon it was 106%; with HCC-2998 colon it was 103%. The growth in the assay on KM12 colon is 109%.
With `CN(C)CCC(=O)c1ccc([N+](=O)[O-])cc1`, the growth in the assay on T-47D breast was 89.4%; in the assay on MDA-MB-435 melanoma, 104%; in the assay with SW-620 colon it was 106%; with MCF7 breast, 89.4%; in the assay on HCT-116 colon, 103%; in the assay with HCC-2998 colon, 106%. Also, the growth in the assay with KM12 colon was 113%.
Turning to `CC(=O)c1ccc(NS(=O)(=O)c2cccc(C(=O)Nc3ccc(Br)cc3)c2)cc1`, the growth was 30.6% [25 µM] in the assay with T-47D breast; 53.4% [25 µM] with MDA-MB-435 melanoma; 75.6% [25 µM] in the assay on SW-620 colon; 60.8% [25 µM] with MCF7 breast; 48.4% [25 µM] with HCT-116 colon; 79.8% [25 µM] in the assay with HCC-2998 colon. In addition, the growth in the assay on KM12 colon was 58.2% [25 µM].
For the compound `CNCCn1c(=O)c2cc(OC)c(OC)cc2c2ccc3cc4c(cc3c21)OCO4`, the growth with T-47D breast is 6.22% (active); with MDA-MB-435 melanoma it was -61% (active); in the assay on SW-620 colon it was -47.4% (active); with MCF7 breast, 7.12% (active); with HCC-2998 colon it was -51.6% (active); with KM12 colon it was 3.17% (active).
For the compound `Oc1c(Cl)cc(Cl)c(Cl)c1CNCCNCc1c(O)c(Cl)cc(Cl)c1Cl`, the growth was 20.2% with T-47D breast; 37.1% in the assay on MDA-MB-435 melanoma; 31.5% in the assay on SW-620 colon; 15.6% in the assay with MCF7 breast; 13.9% in the assay on HCT-116 colon; 25.2% with HCC-2998 colon. Further, the growth in the assay on KM12 colon is 24%.
In the case of `CCN(CC)CCOc1ccc(NC(=O)C(C(C)C)N2C(=O)/C(=C/c3ccc(Br)cc3)SC2=S)cc1` (stereo not drawn), the growth in the assay on BT-549 breast was 110%; in the assay with MDA-MB-435 melanoma, 97%; in the assay with SW-620 colon, 41.9%; in the assay on MCF7 breast, 19.3%; in the assay with HCC-2998 colon, 73%; with KM12 colon it was 99.4%.
As for `N#Cc1c(NC(=O)NCc2ccccc2)sc2c1CCCC2`, the growth is 24.1% in the assay on BT-549 breast; -35.3% (active) in the assay with MDA-MB-435 melanoma; 24% in the assay with SW-620 colon; 19.5% in the assay with MCF7 breast; 12.2% in the assay with HCT-116 colon; 22.4% in the assay on HCC-2998 colon. Further, the growth in the assay with KM12 colon was 20.5%.
As to `Nc1c(S(=O)(=O)O)cc2c3c(cccc13)C(=O)OC2=O`, the growth was 104% in the assay with BT-549 breast; 102% with MDA-MB-435 melanoma; 99.8% in the assay on SW-620 colon; 94.8% in the assay on MCF7 breast; 98.6% with HCT-116 colon; 102% in the assay on HCC-2998 colon. For the same compound, the growth in the assay on KM12 colon is 92.5%.
Take `CCCCNC(=O)Oc1ccc(/C(=C(\C)c2ccccc2)c2ccc(OCCN3CCCCC3)cc2)cc1`: the growth in the assay on MDA-MB-435 melanoma was 67.8%; in the assay on SW-620 colon it was 60.8%; in the assay with MCF7 breast it was 22.5%; in the assay with HCT-116 colon, 42.8%; in the assay with HCC-2998 colon, 79%; in the assay with KM12 colon, 52.1%.
